Compounds with a hit are over-represented: about 1% of the library has one in this group of screens.
LANA DNA inh = KSHV C-LANA DNA binding inhibition; MBP-C-LANA/FAM-LBS DNA binding, fluorescence polarization; inhibition, % at 9 µM; actives 0.078% (n = 340,000); AID 504423;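 active means highest replicate inhibition at or above 60% at 9 µM, even if other replicates fall short; inactive means all replicates below 60% inhibition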
LANA-H2B inh = blocks KSHV LANA binding to histone H2A/H2B; Q9QR71; cell-free LANA-H2A/H2B peptide, fluorescence polarization; inhibition, % (test concentration not listed); actives 0.6% (n = 320,000); in the data active means inhibition mostly above about 10%, no sharp cut-off; inactive means mostly below about 6.7%
Keap1-Nrf2 PPI = Keap1-Nrf2 (human) interaction inhibition | inhibition, % at 9.4 µM | actives 0.15% (n = 340,000) | Keap1 Kelch-Nrf2 peptide fluorescence polarization, 1536-well; in the data active means inhibition above about 12%;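 further: human Keap1 Kelch domain with fluorescein labeled Nrf2 9mer peptide probe; higher means more block of Keap1 binding to Nrf2 peptide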
Target sequence (Q14145 whole entry, looked up, the tested form may be a part): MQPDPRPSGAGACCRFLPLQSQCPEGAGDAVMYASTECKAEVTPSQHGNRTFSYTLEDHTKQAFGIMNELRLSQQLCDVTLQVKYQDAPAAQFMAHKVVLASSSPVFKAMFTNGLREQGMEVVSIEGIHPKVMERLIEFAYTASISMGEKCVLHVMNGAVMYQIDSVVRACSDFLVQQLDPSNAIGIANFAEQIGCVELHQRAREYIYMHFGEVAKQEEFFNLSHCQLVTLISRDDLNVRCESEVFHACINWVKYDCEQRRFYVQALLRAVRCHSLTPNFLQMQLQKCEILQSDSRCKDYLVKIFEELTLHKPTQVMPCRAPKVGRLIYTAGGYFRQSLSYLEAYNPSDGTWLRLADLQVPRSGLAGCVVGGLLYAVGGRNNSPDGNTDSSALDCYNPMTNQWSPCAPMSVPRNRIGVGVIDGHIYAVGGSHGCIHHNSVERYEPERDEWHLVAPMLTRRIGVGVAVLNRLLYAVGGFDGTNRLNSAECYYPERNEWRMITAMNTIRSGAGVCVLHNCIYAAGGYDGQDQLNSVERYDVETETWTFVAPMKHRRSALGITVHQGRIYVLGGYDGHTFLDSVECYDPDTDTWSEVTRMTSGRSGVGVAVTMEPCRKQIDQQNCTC
Cardiac RTF inh = cardiac RTF calcium desensitization. P19429+P45379. IANBD-labeled cardiac RTF, Ca2+ fluorescence. inhibition, % at 7.15 µM. actives 0.12% (n = 340,000). AID 493244;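 active means inhibition above the mean inhibition of all tested compounds plus 3 SD, cut at about 17% in these data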;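 further: assay run at fixed EC70 calcium of 1.6 mM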
cardiac RTF act = cardiac RTF calcium sensitization. AID 493008. activation, % at 7.2 µM. actives 0.24% (n = 340,000). P19429+P45379. IANBD-labeled TnC RTF fluorescence at EC20 calcium; 0% EC20 calcium, 100% full calcium;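 active means activation above the mean over all tested compounds plus 3 SD, cut at about 30% in these data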;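 further: rise in fluorescence read as greater calcium sensitivity of cardiac thin filaments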
Large screens that a line does not name were inactive; ! = not confirmed by another sample.

O=C(NCC1CCCO1)C1CCN(S(=O)(=O)c2cc(Cl)ccc2Cl)CC1 (stereo not given)	LANA-H2B inh 13
CCCNc1c(F)c(F)c2c(C)c3ccccc3nc2c1F	cardiac RTF act 36
Cc1cc(C)c(C2=NOC3C4CCC(C4)C23)c(C)c1 (stereo not given)	none
CCN(N=O)c1ccc(C=C2C=Cc3ccccc32)cc1	none (no result: LANA-H2B inh)
Cc1cc(O)c(C(C)C)cc1C1(c2cc(C(C)C)c(O)cc2C)OC(=O)c2ccccc21	LANA-H2B inh 15
Cc1cc(N2CCOCC2)nc(C(C)C)n1	none
C=CCN(C(=O)CCC(=O)Nc1cc(C)on1)C(C(=O)NC1CCCC1)c1ccc(C)cc1 (stereo not given)	none
O=[n+]1c2c(n([O-])c3cc(F)ccc31)CCCC2	none
CCCCN(C(=O)C1CC(=O)N(c2ccc3c(c2)OCCO3)C1)c1c(N)n(CCC)c(=O)[nH]c1=O (stereo not given)	none
COc1ccc2[nH]cc(CCNC(=O)C3CCCCC3)c2c1	LANA-H2B inh 12
Cc1ccc2c(c1C)NC(C(=O)O)C1CC=CC21 (stereo not given)	LANA-H2B inh 27
CCN1C(=O)/C(=C2\SC(N3CCOCC3)=NC2=O)c2ccccc21	none (no result: LANA-H2B inh)
Cc1nn(C(=O)CNC(=O)c2ccccc2)c(C)c1C	LANA-H2B inh 9.6
CCOc1ccccc1Nc1nnc(SCC(=O)NC(=O)c2cccn2C)s1	LANA-H2B inh 16
CCOC(=O)C1CCCN(C(=O)c2cc(CN3C(=O)c4ccccc4C3=O)ccc2OC)C1 (stereo not given)	LANA-H2B inh 28
COc1ccc(-c2cc3nc(C)cc(N4CC(C)CC(C)C4)n3n2)cc1 (stereo not given)	none
O=C(CN1C(=O)NC2(CCCC2)C1=O)Nc1ccc(F)cc1	none
CCOC(=O)C1CCN(C(=O)c2cc(CN3C(=O)c4ccccc4C3=O)ccc2OCC)CC1	none
N#C/C(=C\c1ccccn1)c1nc2ccccc2s1	cardiac RTF act 59.7
COc1cccc(NS(=O)(=O)c2c(C)cc(C)cc2C)c1	LANA-H2B inh 19
Cc1ccc(CNC(=O)c2cccc3c2C(=O)c2ccc(N4CCCCC4)cc2S3(=O)=O)cc1	cardiac RTF act 65.3
CCN(CC)S(=O)(=O)c1ccc2oc(SCC(=O)Nc3cc(C)on3)nc2c1	LANA-H2B inh 99
CC(=O)N1CCC2(CC1)C(C#N)=C(N)OC1=C2C(=O)CC(C)(C)C1	none
Cc1cccc(-c2nnc(SCC(=O)NC3CC3)n2C)c1	LANA-H2B inh 12
Cc1csc2nc(SCC(=O)Nc3ccccc3F)[nH]c(=O)c12	LANA-H2B inh 28
COc1ccccc1NS(=O)(=O)c1ccc2c(c1)CCN2C(=O)CCC(=O)O	none
Cc1cc(-c2csc(N)n2)c(C)n1CCC(C)C	LANA-H2B inh 14
CCCCCCNC(=O)C(C#N)c1nc2ccccc2nc1N1CCCC1 (stereo not given)	LANA-H2B inh 155, cardiac RTF act 38
Cc1ccc(CCN2CC(C(=O)NC3CCCC3)CC2=O)cc1 (stereo not given)	none
C=Cc1c(C)c2cc3[nH]c(cc4nc(cc5nc(cc1[nH]2)C(C)=C5CCC(=O)O)C(CCC(=O)O)=C4C)c(C)c3C=C	LANA DNA inh 64, Cardiac RTF inh 55!
CN(C(=O)CCc1nnc(-c2ccc(-c3ccccc3)cc2)o1)C1CCOCC1	LANA-H2B inh 15
NNc1nnc2c3cc(F)ccc3n(Cc3ccccc3)c2n1	LANA DNA inh 61.8
O=C(COc1cc(F)ccc1[N+](=O)[O-])NCC1CCCO1 (stereo not given)	none
O=C(NCCCO)C(=O)Nc1cc2c3c(c1)CCC(=O)N3CCC2	LANA-H2B inh 19
Cc1ccc(-n2nnc3c(=O)n(CC(=O)N4CCCC4)cnc32)cc1	LANA-H2B inh 10
O=C(Cc1ccc2c(c1)CCCC2)Nc1ccccc1Br	none
CC(=O)c1c[nH]c(C(=O)NCC2CCCO2)c1 (stereo not given)	none
COc1cccc(C(=O)N(C)CC2CCN(CCc3cccc(C(F)(F)F)c3)CC2)c1	none
O=C(CN1C(=O)/C(=C/c2ccco2)SC1=S)Nc1ccc(O)c(C(=O)O)c1	LANA DNA inh 101.2
CC(=O)NC(Cc1ccc(F)cc1)C(=O)NC1CCN(S(=O)(=O)c2ccccc2)CC1 (stereo not given)	none
O=C(COC(=O)c1ccc([N+](=O)[O-])o1)NC1CCCc2ccccc21 (stereo not given)	none
Cc1ccccc1C(=O)N[C@H](C(=O)OCC(=O)NC1CC1)C(C)C	none
COc1ccccc1/C=C/C(=O)NC(=S)Nc1ccccn1	LANA-H2B inh 8.0
Cc1ccccc1Cn1c(=N)n(CC(O)c2ccco2)c2ccccc21 (stereo not given)	none

Screens deposited in PubChem by several laboratories.
